Measurements taken from PubChem BioAssay (NCI).
This is part of a sample that, as a whole, favours compounds with a hit. Of some 83,000 tested, about 20% had one in any assay.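 Compound tested at a single concentration for 48 hours in 96-well plates; a percent growth value below 10 was scored as active.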 A number with no mark means an inactive call. Active and inactive are the calls of the source.

What follows are compounds tested on HL-60(TB) leukemia (assay: NCI-60 one-dose screen, 48 h (100 = growth as untreated, 0 = no growth, -100 = all killed)). Conditions: 10 µM unless noted.

Row | Compound | growth
1 | O=C1c2c[n+](Cc3ccccc3)ccc2-c2nc3ccccc3c3ccnc1c23 | -29.6% (active)
2 | CC(C)(C)CC(C)(C)Nc1c(-c2ccncc2)nc2cnccn12 | 102%
3 | Nc1nc(-c2cccc(Br)c2)cc(-c2cc3ccccc3oc2=O)n1 | 100%
4 | C=C1C(=O)O[C@H]2[C@H]1CC/C(COC(=O)NCc1c[nH]c3ccc(Cl)cc13)=C\CC[C@@]1(C)O[C@@H]21 | -32.9% (active)
5 | COC(=O)c1c2c(c[n+]([O-])c1C)C(=O)C(NCc1ccccc1)=CC2=O | -34.5% (active)
6 | COc1ccc(-c2nc3sccn3c2/C=C/C(=O)c2cc(F)cc(F)c2)cc1 | 60.4%
7 | CCn1c(SCC(=O)Nc2cc(C(F)(F)F)ccc2Cl)nc2ccccc2c1=O | 19.3%
8 | NC(=O)C(=O)c1ccccc1NC=O | 101%
9 | O=C1/C=C/[C@@H](O)[C@@H]2C[C@@H](O)C[C@H]2/C=C/CCC[C@H](CCc2cccc3ccccc23)O1 | -44.8% (active)
10 | CCOC(=O)n1cnc2c(Cl)ncnc21 | 106%
11 | O=C1OCC2=C1C(c1cccc(Br)c1)c1cc3c(cc1N2CCO)OCCO3 (stereo not given) | -23.7% (active)
12 | CNC(=O)c1cc(Oc2cccc3nc(Nc4ccc(Cl)c(F)c4)ccc23)ccn1 | 95%
13 | COc1cc(OC)c2sc(-c3ccc(-n4cncc4-c4ccc(N)cc4)cc3)nc2c1 | 52.6%
14 | COc1ccc(OC)c(/C=C2\COc3ccc(O)c(O)c3C2=O)c1 | -11% (active)
15 | O=C(O)/C=C/C(=O)Nc1cccc(Cn2nnc3cc(Cl)c(Cl)cc32)c1 | 112%
